Assay results as given in PubChem BioAssay AID651946 (Broad Institute, 2012).
Potency and affinity values are given separately. The source made the active and inactive calls.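 Rule for the calls: active = toxic compound whose fitted half-effect dose of signal loss is at most twice its top tested dose; inconclusive = flat fit losing 30 to 70% signal, or poor fit; inactive = the rest.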

Assay: HeLa cell viability loss – plate reader, dry powder, cytotoxicity control, dose response (AID 651946)
Settings: ATP luminescence (CellTiter-Glo), 48 h; series mostly up to 26 µM

Compound	outcome
CS(=O)(=O)c1cccc(-c2nnc(SCc3ccccc3)o2)c1	inactive
COc1cccc(CSc2nnc(-c3ccccc3)o2)c1	inactive
c1ccc(Cn2cc(CSc3nnc(C4CCC4)o3)nn2)cc1	inactive
Cc1ccccc1-c1nnc(SCc2ccccc2)o1	inactive
Fc1ccc(CSc2nnc(-c3ccncc3)o2)cc1	inactive
FC1(F)CN(CCSc2nnc(-c3ccccc3)o2)C1	inactive
Clc1ccccc1CSc1nnc(-c2ccccc2)o1	inactive
Clc1cccc(-c2nnc(SCc3ccccc3)o2)c1	inactive
c1ccc(CSc2nnc(Cc3ccccc3)o2)cc1	inactive
c1ccc(-c2nnc(SCc3ccccn3)o2)cc1	inactive
Fc1ccc(-c2nnc(SCc3ccccn3)o2)cc1	inactive
Brc1cccc(-c2nnc(SCc3ccccn3)o2)c1	inactive
c1ccc(CSc2nnc(-c3cccs3)o2)cc1	inactive
FC(F)(F)Oc1ccc(CSc2nnc(-c3ccccc3)o2)cc1	inactive
c1ccc(-c2nnc(SCCN3CCCC3)o2)cc1	inactive
O=S(Cc1cn(Cc2ccc(F)cc2)nn1)c1nnc(-c2ccc(Cl)cc2)o1 (stereo unspecified)	inactive
c1ccc(-c2nnc(SCCC3OCCCO3)o2)cc1	inactive
Brc1ccc(CSc2nnc(-c3ccccc3)o2)cc1	inactive

Compound	outcome
Clc1cccc(CSc2nnc(-c3ccccc3)o2)c1	inactive
Cc1ccc(-c2nnc(SCc3ccccn3)o2)cc1	inactive
O=C(Cc1ccccc1)c1nnc(-c2ccccc2)o1	inactive
Cc1ccccc1CSc1nnc(-c2ccccc2)o1	inactive
FC(F)(F)c1ccccc1-c1nnc(SCc2ccccc2)o1	inactive
CS(=O)(=O)c1ccc(CSc2nnc(-c3ccccc3)o2)cc1	inactive
c1ccc(CNc2nnc(-c3ccccc3)o2)cc1	inactive
COc1ccccc1-c1nnc(SCc2ccccn2)o1	inactive
c1ccc(Cn2cc(CSc3nnc(-c4ccccc4)o3)nn2)cc1	inactive
c1ccc(CSc2nnc(-c3ccccc3)s2)cc1	inactive
c1ccc(CSc2nnc(-c3cnco3)o2)cc1	inactive
N#Cc1ccccc1CSc1nnc(-c2ccccc2)o1	inactive
c1ccc(CNCCSc2nnc(-c3ccccc3)o2)cc1	inactive
Fc1ccc(CSc2nnc(-c3ccccc3)o2)cc1	inactive
Fc1ccc(-c2nnc(SCc3ccccc3)o2)cc1	inactive
Cc1cccc(-c2nnc(SCc3ccccc3)o2)c1	inactive
Cc1ccc(-c2nnc(SCc3ccccc3)o2)cc1	inactive
Fc1ccc(CSc2nnc(-c3ccc(Cl)cc3)o2)cc1	inactive
